PubChem BioAssay (Tox21)
Records with an inconclusive call do not appear. Calls of active or inactive are those of the source. Unless noted, calls come from the whole dose curve; as a rule, active = well fitted curve in the direction sought with a large enough effect in the repeat runs; inconclusive = weak or mixed curves; inactive = no such curve, though single readings can be large; an effect the other way counts as inactive or inconclusive.

Legend:
[1] = qHTS assay for small molecule agonists of the p53 signaling pathway (AID 651631; calls by dose curve; note: nearly all actives have a fitted effect of over 15% in size)
In short: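 Fluorescence intensity from cleaved LiveBLAzer B/G substrate (2 h, room temperature) served as the signal. Beforehand, HCT-116 reporter cells bearing p53 response elements were treated 16 h at 37 °C with DMSO-dissolved compounds.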

[2] = qHTS assay for small molecules that induce genotoxicity in human embryonic kidney cells expressing luciferase-tagged ATAD5 (AID 651632); note: nearly all actives have a fitted effect of over 15% in size
In short: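 Increased luciferase signal from ATAD5-tagged reporter cells indicates DNA-damage-driven ATAD5 induction. HEK293T cells are treated for 16 hr at 37C before detection with Amplite.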

[3] = qHTS assay for small molecule agonists of the p53 signaling pathway - cell viability (AID 651633; calls by dose curve;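 note: p53RE-bla HCT reporter cells with a stable beta-lactamase p53 reporter; series mostly up to about 83 µM; nearly all actives have a fitted effect of over 30% in size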)
In short: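 p53RE-bla cells were treated with compound for 16 hours at 37 C. Cytotoxicity was then measured as CellTiter-Glo luminescence after 30 min at room temperature.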

[4] = qHTS assay for small molecules that induce genotoxicity in human embryonic kidney cells expressing luciferase-tagged ATAD5 - cell viability (AID 651634; calls by dose curve; note: nearly all actives have a fitted effect of over 25% in size)
In short: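 Cytotoxicity counterscreen in HEK293T cells bearing an ATAD5-luciferase reporter: live-cell protease activity measured by CellTiter-Fluor fluorescence after 15.5 hr compound exposure.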

[5] = qHTS assay for small molecule disruptors of the mitochondrial membrane potential - cell viability (AID 720634; calls by dose curve;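 note: human HepG2 liver cancer cells; series mostly up to about 83 µM; nearly all actives have a fitted effect of over 20% in size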)
In short: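 After overnight attachment at 37 C, HepG2 cells received compound or DMSO vehicle for 1 hr. Viability is then taken from ATP-driven luminescence following a 30 min room-temperature CellTiter-Glo step.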

[6] = qHTS assay for small molecule disruptors of the mitochondrial membrane potential (AID 720635)
In short: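 HepG2 cells exposed to compound 1 hr at 37C, then Mito-MPS dye 30 min. Ratio read of aggregate (540/590 nm) versus monomer (490/535 nm) fluorescence.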

[7] = qHTS assay to test for compound auto fluorescence at 590 nm (red) in HepG2 cells (AID 720674)
In short: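 Fluorescence at 590 nm emission following 540 nm excitation was recorded from HepG2 wells one hour after compound transfer, with DMSO-only wells as vehicle and Rose Bengal sodium equivalency as the scale.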

[8] = qHTS assay to test for compound auto fluorescence at 535 nm (green) in HepG2 cells (AID 720675)
[9] = qHTS assay to test for compound auto fluorescence at 460 nm (blue) in HEK293 cells (AID 720678)
In short: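 Triamterene serves as the blue fluorophore standard. Compound signal at 405/460 nm is read in HEK293 wells (2,000 cells, 10% dialyzed FBS) after overnight treatment at 37C.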

[10] = qHTS assay to test for compound auto fluorescence at 590 nm (red) in HEK293 cells (AID 720679)
In short: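 We plated HEK293 cells in 10% dialyzed FBS medium, let them adhere for 4-5 hr, then added 23 nL compound. Overnight at 37C and 5% CO2 preceded fluorescence measurement at 540/590nm.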

[11] = qHTS assay to test for compound auto fluorescence at 535 nm (green) in HEK293 cells (AID 720680)
[12] = qHTS assay to test for compound auto fluorescence at 460 nm (blue) in HEK293 cell free culture (AID 720681)
In short: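 Compounds were added to cell-free DMEM with 10% FBS and fluorescence read directly. The blue channel used 405 nm excitation and 460 nm emission, with triamterene as the reference fluorophore.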

[13] = qHTS assay to test for compound auto fluorescence at 535 nm (green) in HEK293 cell free culture (AID 720682)
In short: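 Intrinsic compound fluorescence is measured in culture medium containing 10% FBS, with excitation at 485 nm and detection at 535 nm, referenced to fluorescein.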

[14] = qHTS assay to test for compound auto fluorescence at 590 nm (red) in HepG2 cell free culture (AID 720684)
In short: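 Compound was pinned into wells holding MEM with 10% FBS and no cells, and red fluorescence was read at Ex/Em 540/590 nm. Signal is expressed as auto fluorescence equivalency relative to Rose Bengal sodium.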

[15] = qHTS assay to test for compound auto fluorescence at 460 nm (blue) in HepG2 cell free culture (AID 720685)
In short: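 Compound (23 nL) or DMSO pinned into cell-free MEM with 10% FBS; blue fluorescence read at 405/460 nm excitation/emission, expressed as auto-fluorescence equivalency to triamterene.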

[16] = qHTS assay to test for compound auto fluorescence at 535 nm (green) in HepG2 cell free culture (AID 720686)
[17] = qHTS assay to test for compound auto fluorescence at 460 nm (blue) in HepG2 cells (AID 720687)
In short: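 HepG2 cells in MEM with 10% FBS, attached overnight at 37 C, were exposed to compound or DMSO for 1 hr at 37 C, 5% CO2. Blue fluorescence was read at 405/460 nm, with triamterene as reference fluorophore.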

[18] = biological target: Glucocorticoid receptor (Homo sapiens) (UniProt P04150); experiment: qHTS assay to identify small molecule agonists of the glucocorticoid receptor (GR) signaling pathway (AID 720691; active = well fitted activation curve with a large enough effect in the signal ratio in the repeat runs, not every such curve was filed as active; the % refers to the signal ratio)
In short: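 Agonist mode in a HeLa line carrying a GRE-controlled beta-lactamase reporter. Compounds act for 18 h at 37 C before a 2 h room-temperature FRET substrate step and fluorescence reading.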

[19] = biological target: Glucocorticoid receptor (Homo sapiens) (UniProt P04150); experiment: qHTS assay to identify small molecule antagonists of the glucocorticoid receptor (GR) signaling pathway (AID 720692; active = well fitted inhibition curve with a large enough effect in the signal ratio in the repeat runs, not every such curve was filed as active; the % refers to the signal ratio)
In short: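 Cells plated, rested 4 h at 37 C/5% CO2; compounds in DMSO pin-transferred; dexamethasone added to 5 nM final; 18 h at 37 C; B/G FRET substrate added, 2 h room temperature; fluorescence measured.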

[20] = qHTS assay to test for compound auto fluorescence at 590 nm (red) in HEK293 cell free culture (AID 720683)
In short: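 Cell-free wells of DMEM with 10% FBS received compound, and intrinsic fluorescence was read at excitation/emission 540/590 nm. Values expressed as equivalence to Rose Bengal sodium.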

Measured: Potency

Sequence of Glucocorticoid receptor (Homo sapiens) (P04150 whole entry, looked up): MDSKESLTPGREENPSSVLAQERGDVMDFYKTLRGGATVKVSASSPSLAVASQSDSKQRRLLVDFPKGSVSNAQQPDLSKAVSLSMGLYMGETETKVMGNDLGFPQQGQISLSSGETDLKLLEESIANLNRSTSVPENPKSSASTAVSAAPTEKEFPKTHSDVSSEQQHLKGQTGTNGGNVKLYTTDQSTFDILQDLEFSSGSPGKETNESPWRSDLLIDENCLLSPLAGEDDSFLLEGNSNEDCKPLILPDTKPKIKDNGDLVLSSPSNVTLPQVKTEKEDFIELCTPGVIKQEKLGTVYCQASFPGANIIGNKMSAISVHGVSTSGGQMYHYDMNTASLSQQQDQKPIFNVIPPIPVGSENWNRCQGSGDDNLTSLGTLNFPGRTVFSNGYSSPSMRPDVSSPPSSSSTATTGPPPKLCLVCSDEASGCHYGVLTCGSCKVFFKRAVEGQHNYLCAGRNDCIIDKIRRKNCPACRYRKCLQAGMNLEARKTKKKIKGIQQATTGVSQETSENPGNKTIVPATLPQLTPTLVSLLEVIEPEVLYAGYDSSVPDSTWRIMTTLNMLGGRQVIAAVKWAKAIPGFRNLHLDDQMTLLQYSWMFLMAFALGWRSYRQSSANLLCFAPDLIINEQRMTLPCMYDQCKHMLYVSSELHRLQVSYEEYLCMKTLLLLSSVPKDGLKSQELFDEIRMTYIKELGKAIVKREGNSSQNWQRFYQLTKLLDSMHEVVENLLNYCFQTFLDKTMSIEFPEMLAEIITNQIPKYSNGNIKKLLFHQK

CC(C)Cc1ccc(CC(=O)O)cc1
inactive: [1] | [2] | [3] | [4] | [5] | [6] | [7] | [8] | [9] | [10] | [11] | [12] | [13] | [14] | [15] | [16] | [17] | [18] | [19]

COc1cc(NS(=O)(=O)c2ccc(N)cc2)nc(C)n1
inactive: [1] | [2] | [3] | [4] | [5] | [6] | [7] | [8] | [9] | [10] | [11] | [12] | [13] | [20] | [14] | [15] | [16] | [17] | [18] | [19]

Cc1c[nH]c2ccccc12
inactive: [1] | [2] | [3] | [4] | [5] | [6] | [7] | [8] | [9] | [10] | [11] | [12] | [13] | [14] | [16] | [17] | [18] | [19]

CC(=O)c1ccc[nH]1
inactive: [1] | [2] | [3] | [4] | [5] | [6] | [7] | [8] | [9] | [10] | [11] | [12] | [13] | [20] | [14] | [15] | [16] | [17] | [18] | [19]

C=CC(=O)O
inactive: [1] | [2] | [3] | [4] | [5] | [6] | [7] | [8] | [9] | [10] | [11] | [12] | [20] | [14] | [15] | [16] | [17] | [18] | [19]

CCCCCCCCCCCCCCCCCC(=O)OCC(CC)CCCC (centres undefined)
inactive: [1] | [2] | [3] | [4] | [5] | [6] | [7] | [8] | [9] | [10] | [11] | [12] | [13] | [20] | [14] | [15] | [16] | [17]

CCO[Si](C)(CCCOCC1CO1)OCC (centres undefined)
inactive: [1] | [2] | [3] | [4] | [5] | [6] | [7] | [8] | [9] | [10] | [11] | [12] | [13] | [20] | [14] | [15] | [16] | [18] | [19]

CCCCCCC(CO)CCCC (centres undefined)
inactive: [1] | [2] | [3] | [4] | [5] | [7] | [8] | [9] | [10] | [11] | [12] | [13] | [20] | [14] | [15] | [16] | [17] | [18]

O=CNNC=O
inactive: [1] | [2] | [3] | [4] | [5] | [7] | [8] | [9] | [10] | [11] | [12] | [13] | [20] | [14] | [15] | [16] | [17] | [18] | [19]

O=P(O)(O)Oc1ccccc1
inactive: [1] | [2] | [3] | [4] | [5] | [7] | [8] | [9] | [10] | [11] | [12] | [13] | [20] | [14] | [15] | [16] | [17] | [18] | [19]

COc1ccc(C)cc1
inactive: [1] | [2] | [3] | [4] | [5] | [7] | [8] | [9] | [10] | [11] | [12] | [13] | [20] | [14] | [15] | [16] | [18]

CCC(CO)(CO)[N+](=O)[O-]
inactive: [1] | [2] | [3] | [4] | [5] | [7] | [8] | [9] | [10] | [11] | [12] | [13] | [20] | [14] | [15] | [16] | [17] | [18]

CC(C)CC(O)CC(C)C
inactive: [1] | [2] | [3] | [4] | [5] | [7] | [8] | [9] | [10] | [11] | [12] | [13] | [20] | [14] | [15] | [16] | [18] | [19]

CC(C)COC(=O)COc1cc(Cl)c(Cl)cc1Cl
inactive: [1] | [2] | [3] | [4] | [5] | [7] | [8] | [9] | [10] | [11] | [12] | [13] | [20] | [14] | [15] | [16] | [17] | [18]

C[C@H](CS)C(=O)N1CCC[C@H]1C(=O)O
inactive: [1] | [2] | [3] | [4] | [5] | [7] | [8] | [9] | [10] | [11] | [12] | [13] | [20] | [14] | [15] | [16] | [17] | [18] | [19]
